nsP2pro primary: inhibitors of chikungunya virus nsP2 protease. FRET peptide cleavage, nsP2pro, fluorescence 1 h. 31,000 tested, 1.1% active. AID 1964107. Potency, µM (top dose mostly 24.9 µM), inactives show at the top dose activity change, negative = inhibition, most hits filed as inhibitors; calls by dose curve; note: nearly all actives have a fitted effect of over 60% in size
Target sequence (Q8JUX6 whole entry, looked up): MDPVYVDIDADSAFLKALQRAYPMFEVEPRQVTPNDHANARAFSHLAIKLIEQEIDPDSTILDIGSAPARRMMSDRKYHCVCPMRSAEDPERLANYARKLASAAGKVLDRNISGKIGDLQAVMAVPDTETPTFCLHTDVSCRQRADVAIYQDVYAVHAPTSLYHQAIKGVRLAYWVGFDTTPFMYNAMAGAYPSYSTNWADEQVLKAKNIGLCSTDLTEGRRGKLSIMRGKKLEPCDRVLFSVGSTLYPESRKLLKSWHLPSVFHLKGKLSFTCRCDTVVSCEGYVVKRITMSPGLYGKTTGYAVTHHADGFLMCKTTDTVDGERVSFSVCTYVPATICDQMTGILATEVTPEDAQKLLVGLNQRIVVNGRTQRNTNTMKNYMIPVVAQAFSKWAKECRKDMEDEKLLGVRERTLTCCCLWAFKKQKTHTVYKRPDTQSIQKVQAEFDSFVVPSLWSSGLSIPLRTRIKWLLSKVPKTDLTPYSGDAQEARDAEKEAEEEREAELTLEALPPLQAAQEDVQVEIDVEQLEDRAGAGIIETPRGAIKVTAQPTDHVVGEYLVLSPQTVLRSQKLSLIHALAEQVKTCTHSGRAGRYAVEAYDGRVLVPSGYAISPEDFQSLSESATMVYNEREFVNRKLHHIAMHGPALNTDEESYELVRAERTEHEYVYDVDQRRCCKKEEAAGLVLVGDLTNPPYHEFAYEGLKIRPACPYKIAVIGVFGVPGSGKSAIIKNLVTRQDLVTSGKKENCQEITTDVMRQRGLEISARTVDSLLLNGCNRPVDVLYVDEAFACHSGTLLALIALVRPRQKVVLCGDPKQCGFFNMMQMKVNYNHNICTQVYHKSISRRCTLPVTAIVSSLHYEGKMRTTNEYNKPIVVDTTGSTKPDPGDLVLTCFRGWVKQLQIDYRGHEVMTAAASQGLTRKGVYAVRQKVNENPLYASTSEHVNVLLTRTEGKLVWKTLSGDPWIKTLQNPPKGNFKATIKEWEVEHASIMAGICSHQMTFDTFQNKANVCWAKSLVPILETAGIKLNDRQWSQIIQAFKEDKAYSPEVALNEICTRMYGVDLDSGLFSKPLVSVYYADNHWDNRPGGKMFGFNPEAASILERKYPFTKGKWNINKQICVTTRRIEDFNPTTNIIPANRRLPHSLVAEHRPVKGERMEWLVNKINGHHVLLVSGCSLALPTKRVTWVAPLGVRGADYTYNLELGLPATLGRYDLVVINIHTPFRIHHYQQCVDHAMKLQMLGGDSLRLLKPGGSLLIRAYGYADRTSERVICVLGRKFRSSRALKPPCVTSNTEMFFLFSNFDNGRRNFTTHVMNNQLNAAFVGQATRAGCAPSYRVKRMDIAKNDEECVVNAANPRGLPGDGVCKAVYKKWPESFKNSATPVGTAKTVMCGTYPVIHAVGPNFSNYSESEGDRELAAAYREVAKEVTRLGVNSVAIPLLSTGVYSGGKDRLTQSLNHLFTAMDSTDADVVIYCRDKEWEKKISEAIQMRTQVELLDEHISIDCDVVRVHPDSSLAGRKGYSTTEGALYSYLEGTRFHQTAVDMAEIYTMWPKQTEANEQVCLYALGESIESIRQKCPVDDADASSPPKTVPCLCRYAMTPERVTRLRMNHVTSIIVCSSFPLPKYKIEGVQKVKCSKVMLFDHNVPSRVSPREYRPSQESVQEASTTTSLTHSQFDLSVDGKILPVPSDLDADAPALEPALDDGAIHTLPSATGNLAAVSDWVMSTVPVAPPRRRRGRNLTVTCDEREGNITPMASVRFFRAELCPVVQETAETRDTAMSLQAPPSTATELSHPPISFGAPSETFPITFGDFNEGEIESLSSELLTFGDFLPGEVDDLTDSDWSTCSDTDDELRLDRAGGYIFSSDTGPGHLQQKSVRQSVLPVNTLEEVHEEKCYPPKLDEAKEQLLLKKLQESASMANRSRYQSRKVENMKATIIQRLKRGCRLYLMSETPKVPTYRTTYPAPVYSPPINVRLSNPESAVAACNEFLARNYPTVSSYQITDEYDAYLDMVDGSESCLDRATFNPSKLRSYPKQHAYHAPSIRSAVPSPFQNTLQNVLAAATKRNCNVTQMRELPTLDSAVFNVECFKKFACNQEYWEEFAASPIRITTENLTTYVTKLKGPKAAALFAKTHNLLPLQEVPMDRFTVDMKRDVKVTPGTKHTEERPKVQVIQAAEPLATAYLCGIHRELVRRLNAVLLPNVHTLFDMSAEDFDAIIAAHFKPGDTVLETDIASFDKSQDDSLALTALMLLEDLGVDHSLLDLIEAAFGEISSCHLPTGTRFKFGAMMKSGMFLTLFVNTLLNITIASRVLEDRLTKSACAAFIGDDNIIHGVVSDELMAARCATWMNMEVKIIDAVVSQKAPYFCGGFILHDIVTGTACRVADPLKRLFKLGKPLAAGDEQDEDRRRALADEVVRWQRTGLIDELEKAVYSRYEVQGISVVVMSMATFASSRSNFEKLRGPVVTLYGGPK
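Enzyme 150 nM, substrate 2.5 uM (both final); Tris-HCl 10 mM pH 8.0 + 0.01% Tween 20; cpd up to 25 uM, 7 pts; 15 min preinc., 1 h RT; fluorescence ex 525/em 598.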
An asterisk follows results filed as active; i = inactive; ! = a repeat was not active; [ ] = dose if it differs, or a comment. Only a selection was taken, and hits are over-represented in it overall. % is set by controls: 0 for no effect and ±100 for the full control effect; potency is the fitted concentration of half-maximal effect.

SMILES | nsP2pro primary
CCOc1ccc(C(c2c(O)cc(C)n(Cc3ccco3)c2=O)N2CCN(C)CC2)cc1 (centres undefined) | 12.6µM*
COC1=C2C[C@H](C)C[C@H](OC)[C@H](O)[C@@H](C)/C=C(/C)[C@H](OC(N)=O)[C@@H](OC)/C=C\C=C(\C)C(=O)NC(=CC1=O)C2=O | 12.4µM*
CO[C@H]1/C=C\O[C@@]2(C)Oc3c(C)c(O)c4c(O)c(c(/C=N/N5CCN(C6CCCC6)CC5)c(O)c4c3C2=O)NC(=O)/C(C)=C\C=C/[C@H](C)[C@H](O)[C@@H](C)[C@@H](O)[C@@H](C)[C@H](OC(C)=O)[C@@H]1C | 5.9%
Cc1cc(C)nc(NC(=S)N2CCN(c3ncc(Cl)cc3Cl)CC2)c1 | 2.2%
CC(=C(CCOC(=O)C(C)C)SSC(CCOC(=O)C(C)C)=C(C)N(C=O)Cc1cnc(C)nc1N)N(C=O)Cc1cnc(C)nc1N | 11.1µM*
Fc1cc(Nc2nc(-c3ccncc3)nc3ccccc23)ccc1-c1ccc2[nH]ncc2c1 | i
O=C(N[C@H]1CO[C@H]2[C@@H]1OC[C@@H]2Nc1nccc(-c2ccco2)n1)c1ccco1 | 1µM*
CCCCN1C(=O)c2ccccc2C1=O | -6.7%
OCC=Cc1ccccc1 | 1.0%
CCC1C(=O)NCCN1Cc1cn(-c2cccc(F)c2)nc1-c1ccc(C)o1 (centres undefined) | 11.2µM*
CCOC(=O)[C@H](CS)NCCN[C@@H](CS)C(=O)OCC | 11.1µM*
Cc1cc(C)nc(NC(=S)N2CCN(c3cc(Cl)c(Cl)cc3Cl)CC2)c1 | 1.1%
O=C(CSc1ncc(S(=O)(=O)c2ccc(Br)cc2)c(=O)[nH]1)NCc1ccccc1Cl | 25.8%
CCOC(=O)NNc1ccc(N(CC)CC(C)O)nn1 (centres undefined) | 11.1µM*
COc1ccc2cc(C(=O)N3C[C@@H](CO)[C@H](c4ccccn4)C3)[nH]c2c1 | -3.3%
COc1ccc(S(=O)(=O)Nc2ccc3n(c2=O)C[C@H]2C[C@@H]3CN(C(=O)c3ccccn3)C2)cc1 | -28.8%
CC(=O)c1cccc(NC(=O)NC[C@H]2C[C@@H]3CCN2C[C@@H]3c2cc(-c3ccc(F)cc3)nc(C)n2)c1 | i
Cc1cc(-c2nnc3n2CCCCC3)c(C)n1-c1ccncc1 | -16.8%
Cn1cccc1C(=O)N1CC[C@H](NC(=O)Nc2ccc(F)cc2F)[C@H]1C(=O)N[C@H](Cc1ccccc1)C(N)=O | 0.2%
O=C1COc2ccc(N3CCOCC3)nc2CN1Cc1ccc(F)cc1 | 11.2µM*
COc1ccccc1-c1cc([C@H]2CN3CC[C@H]2C[C@@H]3COC(=O)NC2CCCCC2)nc(C)n1 | 10µM*
CNC(=O)[C@H]1C[C@]2(CCCCNC2=O)N(C(=O)c2cccc(C#N)c2)[C@H]1c1ccco1 | -3.9%
NC(N)=NCCC[C@@H](N)C(=O)N[C@@H](CCCN=C(N)N)C(=O)N1CCC[C@H]1C(=O)N1C[C@H](O)C[C@H]1C(=O)NCC(=O)N[C@@H](Cc1cccs1)C(=O)N[C@@H](CO)C(=O)N1Cc2ccccc2C[C@@H]1C(=O)N1[C@H](C(=O)N[C@@H](CCCN=C(N)N)C(=O)O)C[C@@H]2CCCC[C@@H]21 | -1.2%[10 µM]
COc1ccc2oc(NC3=NC(c4[nH]ncc4Cl)C4=C(CCCC4=O)N3)nc2c1 (centres undefined) | i
Cc1cc(C)cc(N2CCN(C(=S)Nc3cc(C)cc(C)n3)CC2)c1 | -2.4%
SMILES | nsP2pro primary
COC(=O)N(C)Cc1cccc(N2CCN(C(c3ccccc3)c3ccccc3)CC2)c1 | -7.7%
O=C(Nc1cccc(NC(=O)c2ccc(Br)o2)c1)c1ccccc1 | -10.7%
CC(C)(C)C(=O)N1CCCC1C(=O)N1CCC2(CC1)CC(=O)Nc1ccccc1O2 (centres undefined) | -17.7%
c1nc(OCc2cnc[nH]2)c2cc(-c3ccc4c(c3)OCO4)ccc2n1 | i
O=C(NCc1nnc(-c2cc3ccccc3[nH]2)s1)c1ccccc1 | -0.6%
COc1ccc(NC(=O)N2C[C@@H]3C[C@H](C2)c2c(NC(=O)CSC)ccc(=O)n2C3)cc1 | -2.2%
O=C(/C=C/c1ccc(O)c(O)c1)O[C@H]1[C@@H]2C=CO[C@@H](O[C@@H]3O[C@H](CO)[C@@H](O)[C@H](O)[C@H]3O)[C@@H]2[C@@]2(CO)O[C@@H]12 | -7.4%[10 µM]
CCNC(=O)c1ccc(-c2ccc3ncnc(NCC(C)(C)C)c3c2)o1 | -2.6%
COc1cc(OC)cc(N2CCN(C(=S)Nc3cc(C)cc(C)n3)CC2)c1 | i
Cn1cc(-c2cc3c(N4CCN(c5ncc([C@@](C)(N)c6ccc(F)cc6)cn5)CC4)ncnn3c2)cn1 | 11.6%
Cc1cc(C)nc(NC(=S)N2CCN(c3ccc(Cl)c(Cl)c3)CC2)c1 | 0.0%
COc1ccc(CN(Cc2ccco2)C(=O)COc2ccccc2Cl)cc1 | -16.2%
O=C1COc2ccc(-c3cccc(O)c3)nc2CN1Cc1ccc(C(F)(F)F)cc1 | i
CCNC(=O)N[C@@H]1C=C[C@@H](c2c(C)nn(-c3ccc(OC)cc3)c2C)C1 | 0.5%[39.2 µM]
CC(=O)N[C@@H](CC(=O)O)C(=O)N[C@@H](CCC(=O)O)C(=O)N[C@H](C(=O)N[C@@H](CC(=O)O)C(=O)Nc1ccc2c(C)cc(=O)oc2c1)C(C)C | 7.2%
O=C(NCCc1ccc(F)cc1)c1cc(-c2ccccc2)c2nncn2n1 | 1.2%
CCC(CC)C(c1ccc(Nc2nc3ccccc3s2)cc1)n1cncn1 (centres undefined) | 74.7%
O=C(NCC(=O)N1CCCC1)Nc1ccc2cnccc2c1 | 0.1%
Cc1cn(-c2cc(F)cc(NC(=O)c3ccc(C)c(Nc4nccc(-c5cccnc5)n4)c3)c2)cn1 | i
CC(C)(C)c1ccnc(N[C@H]2CO[C@H]3[C@@H]2OC[C@@H]3NC(=O)c2ccco2)n1 | -8.2%[39.2 µM]
COc1ccccc1OCC(=O)NCc1nc(-c2ccc(Cl)cc2)no1 | -14.2%
O=C(NCc1ccnc2[nH]ccc12)c1cccc(Br)c1 | 11.2µM*
CN[C@H]1C(=O)N[C@@H]2Cc3ccc(cc3)Oc3cc4cc(c3O[C@@H]3O[C@H](C(=O)O)[C@@H](O)[C@H](O)[C@H]3NC(=O)CCCCCCCCC(C)C)Oc3ccc(cc3Cl)[C@@H](O)[C@@H]3NC(=O)[C@H](NC(=O)[C@@H]4NC(=O)[C@@H](NC2=O)c2cc(cc(O)c2Cl)Oc2cc1ccc2O)c1ccc(O)c(c1)-c1c(O[C@H]2O[C@H](CO)[C@@H](O)[C@H](O)[C@@H]2O)cc(O)cc1[C@@H](C(=O)NCCCN(C)C)NC3=O | 32.1%[10 µM]
O=C(COc1ccccc1)N[C@H]1CO[C@H]2[C@@H]1OC[C@@H]2Nc1nccc(-c2ccco2)n1 | 12.6µM*
O=C(NC[C@@H]1CN(c2ccc(N3CCOCC3=O)cc2)C(=O)O1)c1ccc(Cl)s1 | -23.7%
SMILES | nsP2pro primary
C=C1C(=O)OC2/C=C(\CO)CC/C=C(\C=O)C(O)C(OC(=O)C(C)CC)C12 (centres undefined) | -6.0%
CCOc1cc2ncc(C#N)c(Nc3ccc(F)c(Cl)c3)c2cc1NC(=O)/C=C/CN(C)C | 48.1%
Cc1c(-c2ccccc2F)[nH]c2ccc(CNC(=O)C3C=CCN3)cc12 (centres undefined) | 4.6%
CC(=O)c1ccc(N2CCN(S(=O)(=O)c3ccc4[nH]c(=O)[nH]c4c3)CC2)cc1 | 4.0%
CN1CCN(C2=Nc3ccccc3Cc3ccccc32)CC1 | -0.7%
CC1CCN([C@@H]2[C@H](O)[C@H](CO)O[C@@H]2CNC(=O)c2ccc(F)c(Cl)c2)CC1 | -10.8%
CCCC(CCC)C(=O)Nc1ccn([C@@H]2O[C@H](CO)[C@@H](O)C2(F)F)c(=O)n1 | -9.7%
COC(=O)C1=C(C)NC(C)=C(C(=O)OCC(C)=O)C1c1ccccc1[N+](=O)[O-] (centres undefined) | 12.4µM*
OCC1(CCCc2ccccc2)CCN(Cc2cccc3c2OCO3)CC1 | i
O=S(=O)(NC[C@H]1O[C@@H](CO)[C@@H](O)[C@H]1N1CCN(c2ccc(F)cc2)CC1)c1ccc(F)cc1 | -19.4%
CC(=O)N1CCN(Cc2ccccc2-c2cccnc2)CC1 | -7.4%[39.2 µM]
C[C@@](Cc1ccc(O)c(O)c1)(NN)C(=O)O | 11.1µM*
CC(Cc1ccc2c(c1)OCO2)NCC(O)c1ccc(O)c(O)c1 (centres undefined) | 11.1µM*
CCN1C(=O)N(Cc2cccc(OC)c2)C(=O)C12CCN(Cc1nc3ccccc3n1C)CC2 | i
COC(=O)C1=C(C)NC(C)=C(C(=O)OC(C)C)C1c1cccc2nonc12 (centres undefined) | -2.4%
O=C(O)c1cc(N=Nc2ccc(O)c(C(=O)O)c2)ccc1O | -17.7%
CCN1CCN(c2ncc3c(n2)CCN(Cc2ccc(C)s2)C3)CC1 | 21.2%

Source: PubChem BioAssay
